In PubChem BioAssay (Tox21):
Where “and” joins values, the source holds several entries; their conditions need not be identical. Equal entries are not always repeated. Records with an inconclusive call do not appear. Some compounds were tested as several samples or in several runs, with calls that do not always agree. Calls of active or inactive are those of the source. Unless noted, calls come from the whole dose curve; as a rule, active = well fitted curve in the direction sought with a large enough effect in the repeat runs; inconclusive = weak or mixed curves; inactive = no such curve, though single readings can be large; an effect the other way counts as inactive or inconclusive.

Tests used:
[1] = qHTS assay to identify small molecule agonists of the RXR signaling pathway - cell viability counter screen (AID 1159529); settings: RXR-alpha-bla HEK293T viability, CellTiter-Glo, 16 h; series mostly up to 76.8 µM; note: nearly all actives have a fitted effect of over 50% in size; note: potency is the fitted concentration of half-maximal effect
Procedure, shortened: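 CellTiter-Glo luminescence gave viability in the wells also read for beta-lactamase. Cells (RXR-alpha-UAS-bla HEK 293T, 2% charcoal-stripped FBS medium) had 5 hr plating, then 16 hr compound exposure at 37 C; tetraoctyl ammonium bromide served as positive control.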

[2] = qHTS assay to identify small molecule antagonists of the retinoid acid receptor (RAR) signaling pathway - cell viability counter screen (AID 1159551); settings: C3RL4 cells viability, ATP luminescence (CellTiter-Glo), 6 h; series mostly up to 92.4 µM; note: nearly all actives have a fitted effect of over 35% in size
Procedure, shortened: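 Following overnight attachment, C3RL4 reporter cells received DMSO-dissolved compounds and then retinol (1 uM final). Six hours later at 37 C, ATP content was measured by CellTiter-Glo luminescence.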

[3] = qHTS assay to identify small molecule antagonists of the retinoic acid receptor (RAR) signaling pathway (AID 1159552; note: nearly all actives have a fitted effect of over 50% in size; note: potency is the fitted concentration of half-maximal effect); settings: C3RL4 RARE luciferase reporter, retinol-stimulated, 6 h; series mostly up to 92.4 µM
Procedure, shortened: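 Luminescent RARE reporter read-out in C3RL4 cells: 6 hr co-treatment at 37 C of test compounds with retinol at 1 uM final. Cells plated overnight beforehand; luciferase reagent incubated 30 min at room temperature before reading.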

[4] = qHTS assay to identify small molecule antagonists of the estrogen related receptor (ERR) signaling pathway from Tox21 library - cell viability counter screen (AID 1224834); settings: ERR reporter cells viability, CellTiter-Fluor, 17.5 h; series mostly up to 92.4 µM; note: nearly all actives have a fitted effect of over 30% in size; note: potency is the fitted concentration of half-maximal effect
Procedure, shortened: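 Viability readout (CellTiter-Fluor fluorescence, 30 min at 37 C) multiplexed with the ERR assay; cells treated 17.5 h at 37 C with compounds delivered in DMSO.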

[5] = molecular target: Luciferin 4-monooxygenase (Photinus pyralis) (UniProt P08659); assay: qHTS assay to identify small molecule inhibitors of firefly luciferase (AID 1224835); note: nearly all actives have a fitted effect of over 25% in size; note: potency is the fitted concentration of half-maximal effect; settings: purified P. pyralis luciferase, luminescence inhibition; series mostly up to 115 µM
Chain of Luciferin 4-monooxygenase (Photinus pyralis) (P08659 whole entry, looked up): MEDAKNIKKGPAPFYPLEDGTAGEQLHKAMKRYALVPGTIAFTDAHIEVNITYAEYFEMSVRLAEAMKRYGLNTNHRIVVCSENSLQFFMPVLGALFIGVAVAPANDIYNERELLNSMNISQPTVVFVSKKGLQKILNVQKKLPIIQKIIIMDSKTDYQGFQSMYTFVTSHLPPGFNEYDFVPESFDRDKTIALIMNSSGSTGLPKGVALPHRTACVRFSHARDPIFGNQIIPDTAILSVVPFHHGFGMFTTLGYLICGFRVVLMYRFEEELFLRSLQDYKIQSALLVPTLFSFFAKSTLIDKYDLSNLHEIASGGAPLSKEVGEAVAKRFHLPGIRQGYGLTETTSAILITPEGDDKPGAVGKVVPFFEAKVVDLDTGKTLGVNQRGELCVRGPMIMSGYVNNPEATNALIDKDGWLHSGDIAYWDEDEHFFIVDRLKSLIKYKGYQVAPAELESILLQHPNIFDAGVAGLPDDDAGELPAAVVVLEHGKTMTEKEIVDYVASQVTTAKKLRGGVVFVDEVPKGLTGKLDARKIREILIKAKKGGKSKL
Procedure, shortened: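 Biochemical qHTS: compounds run as interplate titrations against purified firefly enzyme, with D-luciferin and ATP each at its KM concentration. Light output recorded by CCD imaging.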

[6] = qHTS assay to identify small molecule agonists of the constitutive androstane receptor (CAR) signaling pathway - cell viability counter screen (AID 1224836); settings: HepG2-CYP2B6-hCAR viability, CellTiter-Fluor, 23 h, PK11195 added to every well; series mostly up to 92.4 µM; note: nearly all actives have a fitted effect of over 45% in size
Procedure, shortened: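 Cell viability multiplexed with the CAR agonist screen: CellTiter-Fluor fluorescence after 23 hr at 37 C. HepG2-CYP2B6-hCAR cells got compounds at 15 concentrations with PK11195 at 0.75 uM final.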

[7] = qHTS assay to identify small molecule antagonists of the constitutive androstane receptor (CAR) signaling pathway - cell viability counter screen (AID 1224837); settings: HepG2-CYP2B6-hCAR viability, CellTiter-Fluor, 23 h, co-treated with 50 nM CITCO; series mostly up to 92.4 µM; note: nearly all actives have a fitted effect of over 45% in size
Procedure, shortened: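 Fluorescence from CellTiter-Fluor served as the viability signal. Human hepatoma HepG2 cells stably bearing hCAR and CYP2B6-2.2kb received compound plus CITCO (50 nM final) for 23 hr.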

[8] = molecular target: Nuclear receptor subfamily 1 group I member 3 (Homo sapiens) (UniProt Q14994); assay: qHTS assay to identify small molecule antagonists of the constitutive androstane receptor (CAR) signaling pathway (AID 1224838); settings: HepG2-CYP2B6-hCAR luciferase, CITCO-stimulated, 24 h; series mostly up to 92.4 µM;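 note: HepG2 cells stably expressing hCAR with CYP2B6 luciferase reporter stimulated by CITCO; nearly all actives have a fitted effect of over 40% in size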
Chain of Nuclear receptor subfamily 1 group I member 3 (Homo sapiens) (Q14994 whole entry, looked up): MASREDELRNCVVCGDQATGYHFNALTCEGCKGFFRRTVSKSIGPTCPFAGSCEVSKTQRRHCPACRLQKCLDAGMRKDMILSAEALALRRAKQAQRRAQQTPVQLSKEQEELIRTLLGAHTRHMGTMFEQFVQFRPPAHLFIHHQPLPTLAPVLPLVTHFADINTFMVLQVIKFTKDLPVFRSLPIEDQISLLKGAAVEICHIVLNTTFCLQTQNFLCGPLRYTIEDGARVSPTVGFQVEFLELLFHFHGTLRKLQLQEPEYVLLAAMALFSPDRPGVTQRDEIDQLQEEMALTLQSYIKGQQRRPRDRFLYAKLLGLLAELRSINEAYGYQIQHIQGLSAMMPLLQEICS
Procedure, shortened: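 Quantitative HTS in double-stable HepG2-CYP2B6-hCAR cells. After 4 h plating, cells get compound (15 concentrations) and CITCO at 50 nM final, incubate 24 h at 37 C, then ONE-Glo luminescence is read.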

[9] = molecular target: Nuclear receptor subfamily 1 group I member 3 (Homo sapiens) (UniProt Q14994); assay: qHTS assay to identify small molecule agonists of the constitutive androstane receptor (CAR) signaling pathway (AID 1224839); settings: HepG2 hCAR CYP2B6-luciferase, agonist mode, 24 h; series mostly up to 92.4 µM; note: nearly all actives have a fitted effect of over 15% in size; note: potency is the fitted concentration of half-maximal effect;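 for activation: HepG2 cells stably carrying human CAR and a CYP2B6 luciferase reporter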
Procedure, shortened: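 Luminescent ONE-Glo read-out after 24 hr, 37 C exposure of double-stable HepG2-CYP2B6-hCAR reporter cells to a 15-point compound series, in the presence of 0.75 uM PK11195 (final).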

[10] = qHTS assay to identify small molecule antagonists of the estrogen related receptor signaling pathway with the pleiotropic PPARgamma coactivator (PGC) from Tox21 10K library - cell viability counter screen (AID 1224840; active = well fitted cell-killing curve with a large enough effect in the repeat runs, not every such curve was filed as active; note: nearly all actives have a fitted effect of over 40% in size); settings: PGC/ERR reporter cells viability, CellTiter-Fluor, 17.5 h; series mostly up to 92.4 µM
Procedure, shortened: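 Compounds in DMSO, alongside positive and negative controls, were pinned onto PGC/ERR cells (2,000 per well). Exposure lasted 17.5 hours at 37 C, followed by a 30-minute CellTiter-Fluor incubation and fluorescence reading.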

[11] = qHTS assay to identify small molecule antagonists of the estrogen related receptor signaling pathway with the pleiotropic PPARgamma coactivator (PGC) from Tox21 10K library (AID 1224841; call rule not given here; note: actives are mostly falling curves and most rising ones were filed inactive; nearly all actives have a fitted effect of over 50% in size; note: potency is the fitted concentration of half-maximal effect); settings: PGC/ERR reporter cell line, ONE-Glo luciferase, 18 h; series mostly up to 92.4 µM
Procedure, shortened: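 Compound exposure ran 18 hours at 37 C in PGC/ERR cells (2,000/well) that had first rested 6 hours in a 37 C/5% CO2 incubator. Luciferase activity was then detected with One-Glo after a 30-minute room-temperature step.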

[12] = qHTS assay to identify small molecule agonists of the estrogen related receptor signaling pathway with the pleiotropic PPARgamma coactivator (PGC) from Tox21 10K library (AID 1224842); settings: PGC/ERR reporter cell line, luciferase ONE-Glo, 18 h; series mostly up to 92.4 µM; note: nearly all actives have a fitted effect of over 15% in size
Procedure, shortened: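 PGC/ERR reporter cell line, 2,000 cells per well, incubated 6 h at 37 C before 23 nL compound in DMSO was added. After 18 h at 37 C, One-Glo luminescence read following 30 min at room temperature.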

[13] = molecular target: Thyrotropin receptor (Homo sapiens) (UniProt P16473); assay: qHTS assay to identify small molecule agonists of the thyroid stimulating hormone receptor (TSHR) signaling pathway (AID 1224843; calls by dose curve; note: nearly all actives have a fitted effect of over 45% in size); settings: TSHR-HEK293 cells, cAMP HTRF, agonist mode, 30 min; series mostly up to 92.4 µM
Chain of Thyrotropin receptor (Homo sapiens) (P16473 whole entry, looked up): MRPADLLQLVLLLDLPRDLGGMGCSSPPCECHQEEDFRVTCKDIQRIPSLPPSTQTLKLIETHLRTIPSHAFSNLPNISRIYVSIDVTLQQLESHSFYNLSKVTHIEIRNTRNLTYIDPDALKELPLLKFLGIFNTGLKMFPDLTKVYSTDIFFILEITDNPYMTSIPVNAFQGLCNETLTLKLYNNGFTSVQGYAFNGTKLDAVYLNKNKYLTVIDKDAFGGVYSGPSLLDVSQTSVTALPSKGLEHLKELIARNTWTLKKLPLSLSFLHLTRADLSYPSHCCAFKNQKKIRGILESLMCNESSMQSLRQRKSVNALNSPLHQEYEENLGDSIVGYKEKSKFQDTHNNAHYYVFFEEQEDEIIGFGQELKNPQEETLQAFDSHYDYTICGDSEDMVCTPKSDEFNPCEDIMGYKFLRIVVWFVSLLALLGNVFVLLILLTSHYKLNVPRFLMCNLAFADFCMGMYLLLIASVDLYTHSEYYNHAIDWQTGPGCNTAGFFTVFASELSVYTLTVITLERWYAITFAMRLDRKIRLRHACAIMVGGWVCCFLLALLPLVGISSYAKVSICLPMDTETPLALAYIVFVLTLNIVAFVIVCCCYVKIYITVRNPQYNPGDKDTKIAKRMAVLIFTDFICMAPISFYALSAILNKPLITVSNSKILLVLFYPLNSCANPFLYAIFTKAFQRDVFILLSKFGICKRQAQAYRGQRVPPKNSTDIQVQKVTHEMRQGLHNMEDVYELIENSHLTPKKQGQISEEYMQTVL
Procedure, shortened: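 Steps: seed 800 TSHR-HEK293 cells per well; add test compound and hold 30 min at ambient temperature; dispense cAMP-d2 then anti-cAMP cryptate; incubate 1 h at ambient; measure fluorescence intensity.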

[14] = qHTS assay to identify small molecule agonists of the hypoxia (HIF-1) signaling pathway - cell viability counter screen (AID 1224844; calls by dose curve; note: nearly all actives have a fitted effect of over 50% in size; note: potency is the fitted concentration of half-maximal effect); settings: HRE-bla ME-180 viability, CellTiter-Glo luminescence, 17 h; series mostly up to 76.8 µM
Procedure, shortened: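 Luminescent ATP content (CellTiter-Glo, 30 min, room temperature) served as the viability measure in HRE-bla ME-180 cells exposed to compounds for 17 hrs in low-serum medium (0.5% dialyzed FBS).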

[15] = qHTS assay to identify small molecule agonists of the retinoic acid receptor (RAR) signaling pathway (AID 1159553); settings: C3RL4 RARE luciferase reporter, agonist, 6 h; activation: at 73.3 µM (top of the series) unless noted
Procedure, shortened: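 Cell line C3RL4, RARE luciferase reporter. Treatment: compounds in DMSO, 6 hr, 37 C, 5% CO2, after overnight plating. Detection: luminescence, 30 min RT after reagent.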

[16] = qHTS assay to identify small molecule antagonists of the estrogen related receptor (ERR) signaling pathway - cell viability counter screen (AID 1224818); settings: ERR reporter cell line viability counter screen; series mostly up to 46.1 µM;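 note: viability measured after 17.5 h of compound exposure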
Procedure, shortened: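 Here, ERR cells are plated at 2,000 cells per well, allowed 6 h to attach, and treated with compounds in DMSO for 17.5 h at 37 C. CellTiter-Fluor is then added and fluorescence read after 30 min.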

Measured: Potency

C=C(CC)C(=O)c1ccc(OCC(=O)O)c(Cl)c1Cl
active: [3] 48.2 µM | [9] 3.35 µM | [11] 30.4 µM and 29.8 µM | [14] 19.4 µM and 21.3 µM
79.1 µM (active) and inactive: [5]
not listed: [15] | [16]
inactive: all other assays above

O=C(O)Cc1ccc2c(c1)C(=O)c1ccccc1CO2
active: [5] 30.9 µM
not listed: [8] | [9] | [11] | [12] | [15] | [16]
inactive: all other assays above

Oc1cc(Cl)cc(Cl)c1Cl
inactive: [1] | [2] | [15] | [6] | [7] | [9] | [13] | [14]

O=C(/C=C/c1ccc(O)c(O)c1)O[C@@H](C(=O)O)[C@@H](OC(=O)/C=C/c1ccc(O)c(O)c1)C(=O)O
inactive: [1] | [2] | [3] | [15] | [6] | [8] | [9] | [10] | [14]

O=c1c(O)c(-c2ccc(O)cc2O)oc2cc(O)cc(O)c12
inactive: [1] | [2] | [16] | [6] | [7] | [8] | [9] | [10] | [13]

Nc1ccc(Oc2ccc(Cl)cc2)cc1
not listed: [5] | [9] | [15] | [16]
inactive: all other assays above

Nc1cc(Cl)c(O)c(Cl)c1
not listed: [3] | [9] | [13] | [14] | [15] | [16]
inactive: all other assays above

CCC(COC(=O)CCS)(COC(=O)CCS)COC(=O)CCS
not listed: [3] | [10] | [15] | [16]
inactive: all other assays above

S=C([S-])NCCNC(=S)[S-].S=C([S-])NCCNC(=S)[S-].[Mn+2].[Zn+2]
inactive: [1] | [2] | [7] | [10] | [13] | [14]
active: [5] 15.5 µM

Nc1nc(N)nc(-c2cc(Cl)ccc2Cl)n1
inactive: [1] | [2] | [5] | [6] | [7] | [8] | [9] | [10] | [14]

CN1CCC[C@@H]1CCO[C@](C)(c1ccccc1)c1ccc(Cl)cc1
active: [1] 8.49 µM | [4] 26.6 µM | [14] 21.3 µM
inactive: [2] | [9] | [11] | [12]
